Assay outcomes: PubChem BioAssay, several laboratories
Mot1-301 SUMO: blocks SUMOylation pathway, rescuing yeast Mot1-301 growth. S. cerevisiae Mot1-301 growth rescue, ATP luminescence, 38.5C; percent above DMSO median, 100 means doubled. growth rescue, % at 18.8 µM. actives 1% (n = 320,000). AID 2716;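 active means every valid replicate shows activation above 250% relative to neutral control wells; inactive means the rest, any valid replicate at or below 250%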;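 further: OY570 slx delta 5 strain wells were the positive control but not used for scaling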
aDG glyco act: increases alpha dystroglycan glycosylation | Pro5-aDG cells, alpha-DG glycosylation AlphaScreen (IIH6); 0% Pro5, 100% B10-LARGE cell signal | activation, % at 10 µM | actives 0.22% (n = 360,000);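 active means activation of at least 8% versus controls, or a plate z-score of at least 8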;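 further: Pro5 are CHO cells carrying HIG-tagged alpha-DG that lacks glycosylation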
Cardio protect: protects H9c2 cardiomyocytes from peroxide injury | actives 0.63% (n = 360,000) | protection from H2O2 cell death, % at 20 µM | H2O2 injury protection, ATPLite, 2 h;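 active means compounds giving at least 50% protection of heart cells from peroxide-induced death in the single-dose screen, raw or plate-pattern-corrected value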;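 further: 0% = DMSO wells with peroxide and 100% = DMSO wells without peroxide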
CR mimetic SO: caloric restriction mimetics inhibiting age-related superoxide in yeast | S. cerevisiae aged cells, superoxide DHE fluorescence; active compounds read low | superoxide response (% of plate mean), % at 10 µM | actives 0.18% (n = 330,000);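 active means superoxide response under a set limit, about three screen SD below normal, cut at about 65% in these data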;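 further: yeast aged for seven days with compound at 30 °C before DHE staining; 100% = average MFI of all compound-treated wells on the plate with controls excluded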
FAS-TE inh: FAS thioesterase (human) inhibition; P49327; recombinant FAS-TE, OMFH fluorogenic substrate, fluorescence endpoint; inhibition, % at 15 µM; actives 0.67% (n = 360,000); AID 602261;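 active means compounds whose normalised, plate-corrected inhibition of enzyme fluorescence in the single-dose primary screen is 50% or more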;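 further: 0% = DMSO with enzyme and 100% = substrate without enzyme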
MPTP inh: blocks calcium-induced mitochondrial swelling; isolated mouse mitochondria, Ca2+ swelling absorbance, 30 min; inhibition, % at 10 µM; actives 1.4% (n = 360,000); AID 602449;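 active means inhibition of 50% or more, scaled per plate between neutral and stimulator controls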;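 further: 0% = DMSO wells given calcium and 100% = 1 mM EGTA wells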
Mot1 SUMO dose: SUMO pathway inhibitors in yeast Mot1-301 growth | 2,300 tested, under 10 active | shares compounds with Mot1-301 SUMO | AID 493004 | growth activity, percent, % at 42 µM | S. cerevisiae Mot1-301 galactose growth, ATP luminescence, 24 h; -100 = growth of slx-deleted rescue strain;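 active means Signal drops as the depositor expects, and the fitted half-maximal dose is no more than ten times the top valid tested dose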;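 further: more negative values mean stronger growth rescue toward the control strain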
* hit, by the source's call; / = no result shown; + = active, no number. The list is not random: actives were taken first. Their share in the collection is about 3.8%.

SMILES	Mot1-301 SUMO	aDG glyco act	Cardio protect	CR mimetic SO	FAS-TE inh	MPTP inh	Mot1 SUMO dose
CCOC(=O)N1CCN(c2ccc(Cl)c(Cl)c2)CC1	2	1	-5	88	11	-2	/
CC1CCN(CCNC(=O)C2CCCN(S(=O)(=O)c3cccc4nsnc34)C2)CC1 (stereo not given)	454*	0	-4	110	-9	0	0
Cc1ccc2nc(SCC(=O)Nc3cccc(S(N)(=O)=O)c3)[nH]c2c1	741*	0	-3	99	-8	2	0
Cc1ccc(C)c(C(Nc2ccccc2)c2ccc3ccc(C)nc3c2O)c1 (stereo not given)	/	1	/	/	/	3	/
Fc1cccc(Cl)c1CSc1nnc(CN2CCOCC2)n1-c1ccccc1	551*	0	3	101	-3	-1	0
COc1ccc(C)cc1CN(C)c1ccc(S(=O)(=O)N2CCN(C)CC2)cn1	/	0	-6	/	0	-1	/
CC(NC(=O)c1ccccc1)c1nnc(SCc2nc3ccccc3c(=O)[nH]2)n1C (stereo not given)	-18	0	10	101	-1	0	/
CCC(C)NC(=O)CSc1nnc(-c2cc(-c3ccc(C)cc3)nc3ccccc23)n1N (stereo not given)	971*	0	0	86	9	-2	1
CCCOc1ccc(NC(=O)CC2C(=O)OCC3CCCCN32)cc1 (stereo not given)	138	0	8	89	-6	-2	/
O=C(c1cc(F)ccc1F)C1CCCN(C(=O)c2ccc3nccnc3c2)C1 (stereo not given)	670*	0	5	103	-7	-1	-1
COC(=O)c1ccc(C(=O)OC)c(NC(=O)Cc2cccs2)c1	/	0	-3	/	-6	1	/
Cc1ccc(NC(=O)COC(=O)c2csc3c2CCC(C)C3)cc1S(=O)(=O)N1CCCCC1 (stereo not given)	+	0	-8	113	24	20	0
O=C(NC1CCCCC1)C1c2ccccc2OCC(=O)N1Cc1ccc2c(c1)OCO2 (stereo not given)	/	0	/	/	-2	1	/
Cc1nnc(SCC(=O)NCc2ccccc2Cl)[nH]c1=O	+	0	-3	84	-7	2	1
Cn1c(NCc2ccco2)nc2c1c(=O)n(Cc1ccc(Cl)cc1)c(=O)n2C	+	0	51*	98	10	1	1
O=C(COC(=O)c1cc(S(=O)(=O)N2CCCC2)ccc1O)Nc1ccc(S(=O)(=O)N2CCOCC2)cc1	-14	0	-4	93	-2	11	/
COc1ccc(OC)c(CCNC(=O)c2ccc3c(c2)N(Cc2ccc(F)cc2)CCS3)c1	365*	0	-2	113	20	-2	0
O=C(CCCn1cnc([N+](=O)[O-])n1)Nc1cccc2ccccc12	408*	0	-6	104	-1	0	-1
COc1ccc(NC(=O)c2cc(S(=O)(=O)Nc3ccc(OC)cc3)cs2)cc1	527*	0	-9	114	10	16	0
Cn1c(O)c(N=NC(=O)c2ccccc2O)c2ccccc21	-1	0	-14	105	-4	-1	/
O=C(Nc1ccc2c(c1)CCCN2C(=O)c1cccs1)c1cccc(F)c1	566*	0	7	121	6	0	-1
COCCn1c(-c2ccc(Cl)cc2)cnc1SCC(=O)NCCc1ccc(OC)c(OC)c1	473*	1	-14	101	-3	3	0
Cc1cccc(N(CC(=O)NC2CCCC2)C(=O)c2nsc(Cl)c2Cl)c1C	182	0	6	97	9	1	/
Cc1ccc(NS(=O)(=O)c2csc(C(N)=O)c2)cc1C	369*	0	-8	97	1	0	-1
O=S(=O)(NC1CCN(Cc2ccccc2)CC1)c1ccc(F)c(F)c1	/	0	-3	/	-6	-2	/
SMILES	Mot1-301 SUMO	aDG glyco act	Cardio protect	CR mimetic SO	FAS-TE inh	MPTP inh	Mot1 SUMO dose
CC(=O)N1CCN(c2ccc(NC(=O)c3ccc([N+](=O)[O-])cc3)cc2)CC1	205	0	8	89	1	2	/
COCCn1c(SCc2ccc(C(=O)OC)o2)nc2ccccc2c1=O	-9	0	5	98	8	3	/
CCc1ccc(C2=NNC(=Nc3c(C)n(C)n(-c4ccccc4)c3=O)SC2)cc1	86	0	2	99	2	0	/
COc1ccc(CCC(=O)OCC(=O)Nc2sccc2C(N)=O)cc1OC	-1	1	-23	104	-4	0	/
O=C(NCc1ccccc1Cl)c1ccc2c(c1)OCO2	650*	0	-2	104	-3	-1	-1
CCCN1C[C@@H](C)[C@@H](OC)CN(C)C(=O)c2ccc(NC(=O)c3cccc(F)c3)cc2OC[C@H]1C	/	0	/	/	/	10	/
O=C(c1cc(-c2ccc(Cl)cc2)n(-c2ccc(Cl)cc2)n1)N1CCOCC1	399*	1	-8	91	24	-2	0
CCOC(=O)c1cnc2c(C)c(Cl)ccc2c1N1CCOCC1	828*	0	2	103	17	-1	1
CCN1C/C(=C/c2ccc(OC)c(O)c2)C(=O)/C(=C/c2ccc(OC)c(O)c2)C1	-13	0	16	122	-6	-1	/
O=C1NC(=O)C(CC(=O)N(Cc2ccco2)C2(C(=O)NC3CCCC3)CCCCC2)N1 (stereo not given)	22	0	4	120	-3	0	/
Cc1cccc(NC(=O)CSc2nnc(-c3cc(C)[nH]n3)n2N)c1	-8	0	2	129	-1	-3	/
COc1ccc(CN2C(=O)C(CC(=O)NC3CCCC3)CC(C(=O)N3CCOCC3)=C2C)cc1 (stereo not given)	/	0	0	/	-3	0	/
Cc1ccccc1CNC(=O)C(=O)NCC1OCCCN1S(=O)(=O)c1ccc(F)cc1C (stereo not given)	13	0	0	98	-1	0	/
COc1cccc(N=Nc2c(=O)[nH]n3c(=O)cc(C)[nH]c23)c1	372*	0	1	116	-3	0	1
CC1CCN(C(=O)Cn2cnc3c2c(=O)n(C)c(=O)n3C)c2ccccc2S1 (stereo not given)	761*	0	-4	104	-11	0	0
CNC(=O)CSc1nc2nn(-c3ccccc3)c(=O)c-2c2n1CCCCC2	5	0	1	103	-2	-1	/
